In PubChem BioAssay AID2284339 (EPA ToxCast):
The source made the active and inactive calls. The calls were made as follows: active = hit-call score of the fitted dose curve at least 0.9, where 1 is the maximum; inactive = score below 0.9.

What follows are compounds tested on NCBI gene 100038242 (assay: CCTE_GLTED_xDIO3: CCTE's Xenopus Iodothyronine Deiodinase Type 3 (xDIO3) Inhibition Assay, Great Lakes Toxicology and Ecology Division (GLTED) Lab).
Experimental: CCTE_GLTED_xDIO3 is a cell-free, single-readout assay designed to test the inhibitory activity of chemicals toward Xenopus (frog) iodothyronine Deiodinase Type 3 (DIO3) enzyme. Enzyme is incubated in presence of test chemical for 3 hours during which uninhibited enzyme liberates free iodide from substrate. Free iodide is measured in a second step using the Sandell-Kolthoff method.CCTE_GLTED_xDIO3 is the assay component measured from the CCTE_GLTED_xDIO assay. It is designed to make measurements of enzyme activity, a form of enzyme reporter, as detected with absorbance signals by spectrophotometry.Data from the assay component CCTE_GLTED_xDIO3 was analyzed at the assay endpoint CCTE_GLTED_xDIO3 in the positive analysis fitting direction relative to DMSO as the negative control and baseline of activity. Using a type of enzyme reporter, loss-of-signal activity can be used to understand deiodinase Type 3 activity. To generalize the intended target to other relatable targets, this assay endpoint is annotated to the 'deiodinase' intended target family, where the subfamily is 'deiodinase Type 3'.
[…]

| SMILES | AC50 | outcome |
| --- | --- | --- |
| OC(O)(C(F)C(O)(O)C(F)(F)F)C(F)(F)F | 19.8 µM (active) |  |
| C=CC(=O)OCC(F)(F)C(F)(F)C(F)(F)COC(=O)C=C | 33.5 µM (active) |  |
| O=C(O)C(F)(F)C(F)(F)C(F)(F)C(F)(F)C(F)(F)C(F)(F)C(F)(F)C(F)(F)C(F)(F)C(F)F | 161 µM (active) |  |
| C=CC(=O)OCC(F)(F)C(F)(F)C(F)(F)C(F)(F)C(F)(F)C(F)(F)C(F)(F)C(F)F | 20.7 µM (active) |  |
| C=C(C)C(=O)OCC(F)(F)C(F)(F)C(F)(F)F |  | inactive |
| C=CC(=O)OCCC(F)(F)C(F)(F)C(F)(F)C(F)(F)F | 24.4 µM (active) |  |
| COc1cc(O)c(CC=C(C)C)c(O)c1C(=O)/C=C/c1ccc(O)cc1 | 0.16 µM (active) |  |
| O=P(O)(O)CCC(F)(F)C(F)(F)C(F)(F)C(F)(F)C(F)(F)C(F)(F)C(F)(F)C(F)(F)F |  | inactive |
| O=C(Cl)C(F)(F)C(F)(F)C(F)(F)C(F)(F)C(F)(F)C(F)(F)C(F)(F)C(F)(F)F |  | inactive |
| O=C(O)C(F)(F)OC(F)(F)C(F)(F)OC(F)(F)C(F)(F)OC(F)(F)C(F)(F)C(F)(F)C(F)(F)F | 72.2 µM (active) |  |
| O=C(O)C(F)(F)C(F)(F)C(F)(F)C(F)(F)C(F)(F)C(F)(F)C(F)(F)C(F)(F)C(F)(F)C(F)(F)C(F)(F)C(F)(F)F |  | inactive |
| O=C(O)C(F)(F)C(F)(F)C(F)(F)C(F)(F)C(F)(F)C(F)(F)C(F)(F)C(F)(F)Cl |  | inactive |
| C=C(C)C(=O)OCC(F)(F)C(F)(F)C(F)(F)C(F)F | 17.7 µM (active) |  |
| C=CC(=O)OCC(F)(F)C(F)(F)C(F)(F)C(F)(F)COC(=O)C=C | 15.9 µM (active) |  |
